# Assay results reported in the supplement of paper PMC4466140.
# B1: unnamed (peptide)
# chain: ALKQKKIPPPFKPHL
# Molecular target: AgAbp1
# Assay: SPOT peptide array binding signal intensity (averaged, normalized) (arbitrary units (background-subtracted, floor 0; scale differs between SH3 domains)); higher = stronger binding of the SH3 domain to the peptide
# Procedure: (§1)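 GST-tagged SH3 domains from S. cerevisiae (Sc), A. gossypii (Ag), C. albicans (Ca) and S. pombe (Sp) were incubated at 10 ug/ml overnight at 4 C on cellulose SPOT membranes carrying 292 synthetic 15-mer peptides mined from the S. cerevisiae proteome (cysteines replaced by serines). Binding was detected with anti-GST antibody, HRP secondary and chemiluminescence, quantified with Genespotter, and reported as normalized spot intensities averaged over biological replicates.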
row,Binder,SPOT peptide array binding signal intensity
1,B1,43.5

# Molecular target: AgBbc1
# Assay: as above
# Procedure: as §1
row,Binder,SPOT peptide array binding signal intensity
1,B1,≤ 0

# Molecular target: AgBem1-D1
# Assay: as above
# Procedure: as §1
row,Binder,SPOT peptide array binding signal intensity
1,B1,4

# Molecular target: AgBzz1-D1
# Assay: as above
# Procedure: as §1
row,Binder,SPOT peptide array binding signal intensity
1,B1,43

# Molecular target: AgBzz1-D2
# Assay: as above
# Procedure: as §1
row,Binder,SPOT peptide array binding signal intensity
1,B1,22

# Molecular target: AgCyk3
# Assay: as above
# Procedure: as §1
row,Binder,SPOT peptide array binding signal intensity
1,B1,≤ 0

# Molecular target: AgFus1
# Assay: as above
# Procedure: as §1
row,Binder,SPOT peptide array binding signal intensity
1,B1,≤ 0

# Molecular target: AgHof1
# Assay: as above
# Procedure: as §1
row,Binder,SPOT peptide array binding signal intensity
1,B1,7.5

# Molecular target: AgHse1
# Assay: as above
# Procedure: as §1
row,Binder,SPOT peptide array binding signal intensity
1,B1,≤ 0

# Molecular target: AgLsb1
# Assay: as above
# Procedure: as §1
row,Binder,SPOT peptide array binding signal intensity
1,B1,≤ 0

# Molecular target: AgLsb4
# Assay: as above
# Procedure: as §1
row,Binder,SPOT peptide array binding signal intensity
1,B1,≤ 0

# Molecular target: AgMyo5
# Assay: as above
# Procedure: as §1
row,Binder,SPOT peptide array binding signal intensity
1,B1,≤ 0

# Molecular target: AgNbp2
# Assay: as above
# Procedure: as §1
row,Binder,SPOT peptide array binding signal intensity
1,B1,≤ 0

# Molecular target: AgRvs167
# Assay: as above
# Procedure: as §1
row,Binder,SPOT peptide array binding signal intensity
1,B1,≤ 0

# Molecular target: AgSho1
# Assay: as above
# Procedure: as §1
row,Binder,SPOT peptide array binding signal intensity
1,B1,≤ 0

# Molecular target: AgSla1-D1-D2
# Assay: as above
# Procedure: as §1
row,Binder,SPOT peptide array binding signal intensity
1,B1,≤ 0

# Molecular target: AgSla1-D3
# Assay: as above
# Procedure: as §1
row,Binder,SPOT peptide array binding signal intensity
1,B1,2.5

# Molecular target: CaAbp1-D1
# Assay: as above
# Procedure: as §1
row,Binder,SPOT peptide array binding signal intensity
1,B1,938

# Molecular target: CaAbp1-D2
# Assay: as above
# Procedure: as §1
row,Binder,SPOT peptide array binding signal intensity
1,B1,984

# Molecular target: CaBbc1
# Assay: as above
# Procedure: as §1
row,Binder,SPOT peptide array binding signal intensity
1,B1,≤ 0

# Molecular target: CaBem1-D1
# Assay: as above
# Procedure: as §1
row,Binder,SPOT peptide array binding signal intensity
1,B1,2

# Molecular target: CaBzz1-D1
# Assay: as above
# Procedure: as §1
row,Binder,SPOT peptide array binding signal intensity
1,B1,589

# Molecular target: CaBzz1-D2
# Assay: as above
# Procedure: as §1
row,Binder,SPOT peptide array binding signal intensity
1,B1,205

# Molecular target: CaCyk3
# Assay: as above
# Procedure: as §1
row,Binder,SPOT peptide array binding signal intensity
1,B1,≤ 0

# Molecular target: CaFus1
# Assay: as above
# Procedure: as §1
row,Binder,SPOT peptide array binding signal intensity
1,B1,19.5

# Molecular target: CaHof1
# Assay: as above
# Procedure: as §1
row,Binder,SPOT peptide array binding signal intensity
1,B1,0.5

# Molecular target: CaHse1
# Assay: as above
# Procedure: as §1
row,Binder,SPOT peptide array binding signal intensity
1,B1,0.5

# Molecular target: CaLsb1
# Assay: as above
# Procedure: as §1
row,Binder,SPOT peptide array binding signal intensity
1,B1,≤ 0

# Molecular target: CaLsb4
# Assay: as above
# Procedure: as §1
row,Binder,SPOT peptide array binding signal intensity
1,B1,≤ 0

# Molecular target: CaMyo5
# Assay: as above
# Procedure: as §1
row,Binder,SPOT peptide array binding signal intensity
1,B1,0.5

# Molecular target: CaNbp2
# Assay: as above
# Procedure: as §1
row,Binder,SPOT peptide array binding signal intensity
1,B1,15.5

# Molecular target: CaRvs167
# Assay: as above
# Procedure: as §1
row,Binder,SPOT peptide array binding signal intensity
1,B1,≤ 0

# Molecular target: CaRvs167-3
# Assay: as above
# Procedure: as §1
row,Binder,SPOT peptide array binding signal intensity
1,B1,4.5

# Molecular target: CaSho1
# Assay: as above
# Procedure: as §1
row,Binder,SPOT peptide array binding signal intensity
1,B1,≤ 0

# Molecular target: CaSla1-D1-D2
# Assay: as above
# Procedure: as §1
row,Binder,SPOT peptide array binding signal intensity
1,B1,≤ 0

# Molecular target: CaSla1-D3
# Assay: as above
# Procedure: as §1
row,Binder,SPOT peptide array binding signal intensity
1,B1,2

# Molecular target: ScAbp1
# Assay: as above
# Procedure: as §1
row,Binder,SPOT peptide array binding signal intensity
1,B1,29

# Molecular target: ScBbc1
# Assay: as above
# Procedure: as §1
row,Binder,SPOT peptide array binding signal intensity
1,B1,≤ 0

# Molecular target: ScBem1-D1
# Assay: as above
# Procedure: as §1
row,Binder,SPOT peptide array binding signal intensity
1,B1,≤ 0

# Molecular target: ScBzz1-D1
# Assay: as above
# Procedure: as §1
row,Binder,SPOT peptide array binding signal intensity
1,B1,9

# Molecular target: ScBzz1-D2
# Assay: as above
# Procedure: as §1
row,Binder,SPOT peptide array binding signal intensity
1,B1,3

# Molecular target: ScCyk3
# Assay: as above
# Procedure: as §1
row,Binder,SPOT peptide array binding signal intensity
1,B1,≤ 0

# Molecular target: ScFus1
# Assay: as above
# Procedure: as §1
row,Binder,SPOT peptide array binding signal intensity
1,B1,≤ 0

# Molecular target: ScHof1
# Assay: as above
# Procedure: as §1
row,Binder,SPOT peptide array binding signal intensity
1,B1,1

# Molecular target: ScHse1
# Assay: as above
# Procedure: as §1
row,Binder,SPOT peptide array binding signal intensity
1,B1,74

# Molecular target: ScLsb1
# Assay: as above
# Procedure: as §1
row,Binder,SPOT peptide array binding signal intensity
1,B1,≤ 0

# Molecular target: ScLsb2
# Assay: as above
# Procedure: as §1
row,Binder,SPOT peptide array binding signal intensity
1,B1,≤ 0

# Molecular target: ScLsb3
# Assay: as above
# Procedure: as §1
row,Binder,SPOT peptide array binding signal intensity
1,B1,≤ 0

# Molecular target: ScLsb4
# Assay: as above
# Procedure: as §1
row,Binder,SPOT peptide array binding signal intensity
1,B1,≤ 0

# Molecular target: ScMyo3
# Assay: as above
# Procedure: as §1
row,Binder,SPOT peptide array binding signal intensity
1,B1,≤ 0

# Molecular target: ScMyo5
# Assay: as above
# Procedure: as §1
row,Binder,SPOT peptide array binding signal intensity
1,B1,1

# Molecular target: ScNbp2
# Assay: as above
# Procedure: as §1
row,Binder,SPOT peptide array binding signal intensity
1,B1,≤ 0

# Molecular target: ScPex13
# Assay: as above
# Procedure: as §1
row,Binder,SPOT peptide array binding signal intensity
1,B1,≤ 0

# Molecular target: ScRvs167
# Assay: as above
# Procedure: as §1
row,Binder,SPOT peptide array binding signal intensity
1,B1,≤ 0

# Molecular target: ScSho1
# Assay: as above
# Procedure: as §1
row,Binder,SPOT peptide array binding signal intensity
1,B1,≤ 0

# Molecular target: ScSla1-D1-D2
# Assay: as above
# Procedure: as §1
row,Binder,SPOT peptide array binding signal intensity
1,B1,≤ 0

# Molecular target: ScSla1-D3
# Assay: as above
# Procedure: as §1
row,Binder,SPOT peptide array binding signal intensity
1,B1,8

# Molecular target: SpAbp1-D1
# Assay: as above
# Procedure: as §1
row,Binder,SPOT peptide array binding signal intensity
1,B1,20.5

# Molecular target: SpBbc1
# Assay: as above
# Procedure: as §1
row,Binder,SPOT peptide array binding signal intensity
1,B1,≤ 0

# Molecular target: SpBzz1-D1
# Assay: as above
# Procedure: as §1
row,Binder,SPOT peptide array binding signal intensity
1,B1,288

# Molecular target: SpBzz1-D2
# Assay: as above
# Procedure: as §1
row,Binder,SPOT peptide array binding signal intensity
1,B1,≤ 0

# Molecular target: SpCyk3
# Assay: as above
# Procedure: as §1
row,Binder,SPOT peptide array binding signal intensity
1,B1,≤ 0

# Molecular target: SpHof1
# Assay: as above
# Procedure: as §1
row,Binder,SPOT peptide array binding signal intensity
1,B1,≤ 0

# Molecular target: SpHof1-2
# Assay: as above
# Procedure: as §1
row,Binder,SPOT peptide array binding signal intensity
1,B1,≤ 0

# Molecular target: SpHof1-3
# Assay: as above
# Procedure: as §1
row,Binder,SPOT peptide array binding signal intensity
1,B1,39.5

# Molecular target: SpHse1
# Assay: as above
# Procedure: as §1
row,Binder,SPOT peptide array binding signal intensity
1,B1,23

# Molecular target: SpLsb1
# Assay: as above
# Procedure: as §1
row,Binder,SPOT peptide array binding signal intensity
1,B1,≤ 0

# Molecular target: SpLsb4
# Assay: as above
# Procedure: as §1
row,Binder,SPOT peptide array binding signal intensity
1,B1,≤ 0

# Molecular target: SpMyo1
# Assay: as above
# Procedure: as §1
row,Binder,SPOT peptide array binding signal intensity
1,B1,≤ 0

# Molecular target: SpNbp2
# Assay: as above
# Procedure: as §1
row,Binder,SPOT peptide array binding signal intensity
1,B1,≤ 0

# Molecular target: SpPex13
# Assay: as above
# Procedure: as §1
row,Binder,SPOT peptide array binding signal intensity
1,B1,≤ 0

# Molecular target: SpRvs167
# Assay: as above
# Procedure: as §1
row,Binder,SPOT peptide array binding signal intensity
1,B1,≤ 0

# Molecular target: SpSla1-D1-D2
# Assay: as above
# Procedure: as §1
row,Binder,SPOT peptide array binding signal intensity
1,B1,≤ 0

# Molecular target: SpSla1-D3
# Assay: as above
# Procedure: as §1
row,Binder,SPOT peptide array binding signal intensity
1,B1,≤ 0
